The full data set covers some 8,800 targets. This sample favours those with a hit. About 0.5% of all pairs of compound and target were hits.
Experiments:
Assay in all cases: log2 fold change, soluble protein after heating vs DMSO (PISA); higher = thermal stabilisation; K562 lysate, 10 uM; active = over 0.2 and 3.5 SD of the protein, either way, in both replicates (recomputed)
vemurafenib = compound: CCCS(=O)(=O)Nc1ccc(F)c(C(=O)c2c[nH]c3ncc(-c4ccc(Cl)cc4)cc23)c1F [vemurafenib]
Method in brief: (§1)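 Following dounce homogenisation of K562 pellets in PBS pH 7.4 with 1 mM MgCl2, crude extract at 1 mg/mL protein was incubated for 30 min with 10 μM compound. Aliquots were then heated for 3 min over 48°C-58°C and pooled, NP-40 was added to 0.5% at 4°C, and soluble protein was recovered as the supernatant at 21,000xg for 90 min. Channel-sum-equalised TMTpro 16plex LC-MS/MS quantified this protein. Each value, from duplicates, is a log-two fold change in thermal stability relative to solvent controls.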

[1] = compound: CCCS(=O)(=O)Nc1ccc(F)c(C(=O)c2c[nH]c3ncc(Cl)cc23)c1F
Method in brief: as §1

barasertib = compound: CCN(CCCOc1ccc2c(Nc3cc(CC(=O)Nc4cccc(F)c4)[nH]n3)ncnc2c1)CCOP(=O)(O)O [barasertib]
Method in brief: as §1

[2] = compound: CC[C@@H]1C(=O)N(C)c2cnc(Nc3ccc(C(=O)NC4CCN(C)CC4)cc3OC)nc2N1C1CCCC1
Method in brief: as §1

volasertib = compound: CC[C@@H]1C(=O)N(C)c2cnc(Nc3ccc(C(=O)N[C@H]4CC[C@H](N5CCN(CC6CC6)CC5)CC4)cc3OC)nc2N1C(C)C [volasertib]
Method in brief: as §1

[3] = compound: CCn1c(C(=O)N(C2CC2)C2CC2)cc2c3c(ncn3C)c(Nc3cc(C)n(C)n3)nc21
Method in brief: as §1

[4] = compound: CCn1cc(-c2ccnc3[nH]c(-c4cccc(CN(C)C)c4)cc23)c(-c2ccc(NC(=O)N(C)C)cc2)n1
Method in brief: as §1

[5] = compound: CN1CCC(CNc2ccc3ncc(-c4cccc(OC(F)(F)F)c4)n3n2)CC1
Method in brief: as §1

saracatinib = compound: CN1CCN(CCOc2cc(OC3CCOCC3)c3c(Nc4c(Cl)ccc5c4OCO5)ncnc3c2)CC1 [saracatinib]
Method in brief: as §1

sotrastaurin = compound: CN1CCN(c2nc(C3=C(c4c[nH]c5ccccc45)C(=O)NC3=O)c3ccccc3n2)CC1 [sotrastaurin]
Method in brief: as §1

alvocidib = compound: CN1CC[C@H](c2c(O)cc(O)c3c(=O)cc(-c4ccccc4Cl)oc23)[C@H](O)C1 [alvocidib]
Method in brief: as §1

Tubastatin A = compound: CN1CCc2c(c3ccccc3n2Cc2ccc(C(=O)NO)cc2)C1 [Tubastatin A]
Method in brief: as §1

[6] = compound: CNC(=O)C1=CC=CC=C1NC2=NC(=NC=C2Cl)NC3=C(C=C(C=C3)N4CCOCC4)OC
Method in brief: as §1

defactinib = compound: CNC(=O)c1ccc(Nc2ncc(C(F)(F)F)c(NCc3nccnc3N(C)S(C)(=O)=O)n2)cc1 [defactinib]
Method in brief: as §1

[7] = compound: CNc1nc(-c2ccc3c(N)n[nH]c3c2)cc(N2C[C@@H](C(=O)NC3CCCCC3)CC[C@H]2C)n1
Method in brief: as §1

encorafenib = compound: COC(=O)N[C@@H](C)CNc1nccc(-c2cn(C(C)C)nc2-c2cc(Cl)cc(NS(C)(=O)=O)c2F)n1 [encorafenib]
Method in brief: as §1

[8] = compound: COC(=O)[C@H](CCSC)NC(=O)C1=C(C=C(C=C1)NC[C@H](CS)N)C2=CC=CC=C2
Method in brief: as §1

alisertib = compound: COc1cc(Nc2ncc3c(n2)-c2ccc(Cl)cc2C(c2c(F)cccc2OC)=NC3)ccc1C(=O)O [alisertib]
Method in brief: as §1

[9] = compound: COc1cc2nc(-c3cc(F)ccc3O)nc(N[C@@H]3CNC[C@H]3C(C)(C)O)c2cc1OC
Method in brief: as §1

gefitinib = compound: COc1cc2ncnc(Nc3ccc(F)c(Cl)c3)c2cc1OCCCN1CCOCC1 [gefitinib]
Method in brief: as §1

Measured: log2 fold change

VAMP2 (UniProt P63027)
inactive: vemurafenib 0.002 | [1] -0.027 | barasertib 0.012 | volasertib 0.009 | [3] 0.02 | [4] 0.057 | [5] 0.091 | saracatinib 0.033 | sotrastaurin -0.028 | alvocidib 0.019 | Tubastatin A 0.027 | [6] 0.035 | defactinib 0.112 | [7] -0.01 | encorafenib 0.05 | [8] -0.057 | alisertib 0.014 | [9] 0.001 | gefitinib 0.018
active: [2] -0.286

VPS35L (UniProt Q7Z3J2)
inactive: vemurafenib 0.016 | [1] 0.002 | barasertib 0.001 | [2] -0.072 | volasertib -0.047 | [3] -0.004 | [4] -0.02 | [5] -0.005 | saracatinib 0.004 | sotrastaurin 0.046 | alvocidib 0 | Tubastatin A -0.083 | [6] 0.015 | defactinib 0.036 | [7] -0.013 | encorafenib 0.014 | [8] 0.006 | alisertib -0.034 | [9] -0.023 | gefitinib -0.076

VPS33A (UniProt Q96AX1)
Sequence of UniProt Q96AX1 (Q96AX1 whole entry, looked up): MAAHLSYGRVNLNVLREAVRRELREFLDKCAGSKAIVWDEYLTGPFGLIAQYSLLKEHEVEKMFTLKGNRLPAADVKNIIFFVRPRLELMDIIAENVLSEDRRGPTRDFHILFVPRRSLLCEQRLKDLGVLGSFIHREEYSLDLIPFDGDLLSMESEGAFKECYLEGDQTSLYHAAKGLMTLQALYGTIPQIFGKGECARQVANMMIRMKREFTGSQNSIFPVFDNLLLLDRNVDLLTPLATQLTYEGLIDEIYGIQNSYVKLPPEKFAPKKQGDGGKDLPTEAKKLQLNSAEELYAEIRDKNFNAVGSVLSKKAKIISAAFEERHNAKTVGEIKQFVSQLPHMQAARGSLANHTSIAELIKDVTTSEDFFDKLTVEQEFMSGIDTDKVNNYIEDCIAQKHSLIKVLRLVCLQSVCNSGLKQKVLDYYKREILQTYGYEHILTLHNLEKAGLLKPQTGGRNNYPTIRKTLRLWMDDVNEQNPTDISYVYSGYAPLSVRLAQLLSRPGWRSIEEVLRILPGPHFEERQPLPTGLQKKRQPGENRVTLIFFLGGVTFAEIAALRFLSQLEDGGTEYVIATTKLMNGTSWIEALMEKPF
inactive: vemurafenib -0.012 | [1] 0.022 | barasertib 0.037 | [2] 0.018 | volasertib -0.042 | [3] 0.018 | [4] -0.041 | [5] -0.033 | saracatinib -0.001 | sotrastaurin 0.03 | alvocidib -0.01 | Tubastatin A -0.077 | [6] 0.033 | defactinib 0.012 | [7] -0.011 | encorafenib 0.028 | [8] -0.044 | alisertib 0.021 | [9] -0.022 | gefitinib 0.027

VASP (UniProt P50552)
inactive: vemurafenib -0.012 | [1] -0.011 | barasertib -0.069 | [2] -0.022 | volasertib -0.008 | [3] 0.009 | [4] 0.006 | [5] -0.009 | saracatinib 0.007 | sotrastaurin -0.004 | alvocidib 0.031 | Tubastatin A 0.022 | [6] -0.017 | defactinib 0.013 | [7] -0.003 | encorafenib -0.033 | [8] -0.007 | alisertib 0.018 | [9] 0.009 | gefitinib 0.019

VAV1 (UniProt P15498)
inactive: vemurafenib 0.032 | [1] -0.017 | barasertib 0.022 | [2] -0.041 | volasertib -0.002 | [3] -0.041 | [4] -0.114 | [5] 0.035 | saracatinib -0.011 | sotrastaurin -0.021 | alvocidib 0.005 | Tubastatin A -0.117 | [6] -0.028 | defactinib 0.018 | [7] 0.007 | encorafenib -0.026 | [8] 0.025 | alisertib -0.006 | [9] -0.044 | gefitinib 0.024

ZC3HC1 (UniProt Q86WB0)
Sequence of UniProt Q86WB0 (Q86WB0 whole entry, looked up): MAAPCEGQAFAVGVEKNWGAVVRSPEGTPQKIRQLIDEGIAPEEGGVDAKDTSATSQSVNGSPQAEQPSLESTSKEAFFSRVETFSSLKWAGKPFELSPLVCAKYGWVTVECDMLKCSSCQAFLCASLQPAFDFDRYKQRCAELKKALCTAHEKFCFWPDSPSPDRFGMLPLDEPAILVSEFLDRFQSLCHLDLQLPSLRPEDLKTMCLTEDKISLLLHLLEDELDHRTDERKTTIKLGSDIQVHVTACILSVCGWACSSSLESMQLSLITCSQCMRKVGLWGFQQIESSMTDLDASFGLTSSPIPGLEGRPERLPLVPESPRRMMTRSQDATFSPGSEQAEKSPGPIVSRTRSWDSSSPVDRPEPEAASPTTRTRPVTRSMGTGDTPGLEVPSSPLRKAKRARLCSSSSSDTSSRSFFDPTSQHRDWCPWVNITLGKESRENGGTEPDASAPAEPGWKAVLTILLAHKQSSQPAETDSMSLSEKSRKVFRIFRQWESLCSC
inactive: vemurafenib -0.006 | [1] 0.027 | barasertib -0.029 | [2] -0.036 | volasertib 0.015 | [3] 0.008 | [5] -0.075 | saracatinib -0.03 | sotrastaurin -0.022 | alvocidib 0.049 | Tubastatin A -0.101 | [6] 0.018 | defactinib -0.015 | [7] 0.034 | encorafenib -0.001 | [8] 0.078 | alisertib 0.022 | [9] -0.013 | gefitinib 0.024
active: [4] 0.253

VPS54 (UniProt Q9P1Q0)
inactive: vemurafenib 0.046 | [1] -0.015 | barasertib -0.042 | [2] -0.037 | volasertib 0.068 | [3] -0.259 | [4] -0.278 | [5] 0.141 | saracatinib 0.05 | sotrastaurin -0.087 | alvocidib -0.07 | Tubastatin A 0 | [6] 0.059 | defactinib -0.07 | [7] 0.013 | encorafenib -0.001 | [8] 0.105 | alisertib -0.024 | [9] 0.071 | gefitinib 0.089

ZMAT2 (UniProt Q96NC0)
Sequence of UniProt Q96NC0 (Q96NC0 whole entry, looked up): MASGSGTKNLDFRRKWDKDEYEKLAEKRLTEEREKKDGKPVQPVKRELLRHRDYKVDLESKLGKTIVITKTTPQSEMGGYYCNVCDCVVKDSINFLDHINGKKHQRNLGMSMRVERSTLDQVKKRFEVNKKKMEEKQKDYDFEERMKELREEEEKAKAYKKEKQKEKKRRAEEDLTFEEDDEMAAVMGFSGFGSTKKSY
inactive: vemurafenib -0.015 | [1] 0 | barasertib -0.041 | [2] 0.062 | volasertib 0.039 | [3] -0.026 | [4] -0.034 | [5] 0.087 | saracatinib 0.017 | sotrastaurin -0.036 | alvocidib -0.001 | Tubastatin A 0.053 | [6] -0.012 | defactinib -0.001 | [7] -0.037 | encorafenib -0.035 | [8] -0.014 | alisertib 0.009 | [9] 0.001 | gefitinib 0.013

WDR6 (UniProt Q9NNW5)
inactive: vemurafenib 0.008 | [1] -0.007 | barasertib 0.013 | [2] -0.006 | volasertib -0.029 | [3] -0.009 | [4] -0.053 | [5] 0.033 | saracatinib 0.01 | sotrastaurin 0.116 | alvocidib -0.009 | Tubastatin A -0.077 | [6] -0.004 | defactinib 0.003 | [7] -0.011 | encorafenib 0.015 | [8] 0.031 | alisertib 0.005 | [9] 0.016 | gefitinib -0.013

WAC (UniProt Q9BTA9)
Sequence of UniProt Q9BTA9 (Q9BTA9 whole entry, looked up): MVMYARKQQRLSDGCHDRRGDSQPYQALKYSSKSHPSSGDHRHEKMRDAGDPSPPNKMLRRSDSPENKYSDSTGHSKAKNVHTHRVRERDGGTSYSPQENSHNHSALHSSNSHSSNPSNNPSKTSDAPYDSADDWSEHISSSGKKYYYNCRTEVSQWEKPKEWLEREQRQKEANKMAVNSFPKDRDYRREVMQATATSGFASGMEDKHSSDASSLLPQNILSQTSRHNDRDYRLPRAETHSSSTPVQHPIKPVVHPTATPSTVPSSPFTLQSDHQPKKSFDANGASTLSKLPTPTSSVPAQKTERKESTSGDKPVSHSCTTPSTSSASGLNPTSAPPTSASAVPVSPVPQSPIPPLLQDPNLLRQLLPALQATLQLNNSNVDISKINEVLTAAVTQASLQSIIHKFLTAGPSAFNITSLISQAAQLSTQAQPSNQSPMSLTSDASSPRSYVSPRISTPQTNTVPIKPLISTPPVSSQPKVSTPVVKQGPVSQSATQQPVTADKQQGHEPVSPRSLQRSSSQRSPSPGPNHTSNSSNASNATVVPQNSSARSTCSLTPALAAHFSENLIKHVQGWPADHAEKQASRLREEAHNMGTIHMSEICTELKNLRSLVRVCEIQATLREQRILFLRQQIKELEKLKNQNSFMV
inactive: vemurafenib 0.018 | [1] 0.051 | barasertib 0.077 | [2] 0 | volasertib -0.003 | [3] 0.051 | [4] 0.061 | [5] 0.024 | saracatinib 0.013 | sotrastaurin -0.002 | alvocidib -0.008 | Tubastatin A -0.035 | [6] 0.068 | defactinib 0.013 | [7] 0.007 | encorafenib -0.006 | [8] 0.118 | alisertib -0.019 | [9] -0.01 | gefitinib 0.009

WDR41 (UniProt Q9HAD4)
Sequence of UniProt Q9HAD4 (Q9HAD4 whole entry, looked up): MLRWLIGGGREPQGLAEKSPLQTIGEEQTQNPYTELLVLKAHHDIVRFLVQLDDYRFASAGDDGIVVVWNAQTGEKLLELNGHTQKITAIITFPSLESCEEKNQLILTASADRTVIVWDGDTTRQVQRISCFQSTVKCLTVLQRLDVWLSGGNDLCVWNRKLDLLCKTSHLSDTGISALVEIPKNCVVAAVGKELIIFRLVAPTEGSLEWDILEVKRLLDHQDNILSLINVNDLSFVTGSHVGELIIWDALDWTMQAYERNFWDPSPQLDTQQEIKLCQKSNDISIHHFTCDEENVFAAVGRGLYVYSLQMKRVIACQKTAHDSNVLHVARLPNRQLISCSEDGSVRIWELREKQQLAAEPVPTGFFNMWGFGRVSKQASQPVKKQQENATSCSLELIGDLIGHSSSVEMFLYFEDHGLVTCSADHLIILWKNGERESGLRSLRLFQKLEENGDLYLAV
inactive: vemurafenib -0.018 | [1] 0.036 | barasertib -0.07 | [2] 0.089 | volasertib 0.005 | [3] 0.053 | [4] -0.032 | [5] 0.053 | saracatinib 0.017 | sotrastaurin 0.043 | alvocidib -0.061 | Tubastatin A -0.14 | [6] 0.021 | defactinib -0.044 | [7] 0.017 | encorafenib 0.081 | [8] -0.121 | alisertib 0.033 | [9] -0.047 | gefitinib 0.083

VPS11 (UniProt Q9H270)
Sequence of UniProt Q9H270 (Q9H270 whole entry, looked up): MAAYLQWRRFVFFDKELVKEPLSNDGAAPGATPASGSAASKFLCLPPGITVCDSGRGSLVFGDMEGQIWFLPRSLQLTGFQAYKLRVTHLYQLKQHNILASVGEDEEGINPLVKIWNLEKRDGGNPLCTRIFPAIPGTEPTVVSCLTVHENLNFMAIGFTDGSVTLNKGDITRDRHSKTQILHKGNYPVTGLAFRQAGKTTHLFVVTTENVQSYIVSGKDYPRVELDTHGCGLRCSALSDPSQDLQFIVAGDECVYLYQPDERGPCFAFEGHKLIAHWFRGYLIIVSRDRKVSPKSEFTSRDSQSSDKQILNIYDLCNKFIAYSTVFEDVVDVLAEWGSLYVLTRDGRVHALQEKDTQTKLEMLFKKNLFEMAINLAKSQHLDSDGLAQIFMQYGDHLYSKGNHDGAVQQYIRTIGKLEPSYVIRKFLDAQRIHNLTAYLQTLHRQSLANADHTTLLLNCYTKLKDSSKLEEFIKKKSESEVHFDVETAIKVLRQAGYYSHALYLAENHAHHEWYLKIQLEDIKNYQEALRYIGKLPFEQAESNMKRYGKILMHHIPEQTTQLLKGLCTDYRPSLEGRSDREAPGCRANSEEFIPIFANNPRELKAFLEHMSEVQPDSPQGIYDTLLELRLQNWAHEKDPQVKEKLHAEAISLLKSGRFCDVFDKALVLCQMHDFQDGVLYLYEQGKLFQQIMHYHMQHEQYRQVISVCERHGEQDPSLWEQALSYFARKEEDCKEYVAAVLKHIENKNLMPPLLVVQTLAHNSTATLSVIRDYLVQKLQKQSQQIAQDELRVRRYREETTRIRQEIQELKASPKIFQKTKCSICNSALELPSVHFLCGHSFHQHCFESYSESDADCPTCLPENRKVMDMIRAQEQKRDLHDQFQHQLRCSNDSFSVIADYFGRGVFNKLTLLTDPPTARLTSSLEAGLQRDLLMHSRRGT
inactive: vemurafenib -0.002 | [1] 0.034 | barasertib 0.013 | [2] -0.033 | volasertib -0.038 | [3] 0.015 | [4] -0.051 | [5] -0.007 | saracatinib 0.039 | sotrastaurin 0.019 | alvocidib 0.039 | Tubastatin A -0.113 | [6] 0.023 | defactinib 0.022 | [7] -0.026 | encorafenib 0.016 | [8] -0.096 | alisertib 0.002 | [9] 0.019 | gefitinib -0.007

USP16 (UniProt Q9Y5T5)
inactive: vemurafenib 0.038 | [1] 0.005 | barasertib 0.016 | [2] -0.009 | volasertib -0.011 | [3] 0.01 | [4] 0.039 | [5] -0.045 | saracatinib 0.054 | sotrastaurin 0.013 | alvocidib 0.004 | Tubastatin A -0.118 | [6] -0.011 | defactinib 0.035 | [7] 0.008 | encorafenib 0.059 | [8] 0.081 | alisertib -0.011 | [9] -0.003 | gefitinib -0.013

YME1L1 (UniProt Q96TA2)
Sequence of UniProt Q96TA2 (Q96TA2 whole entry, looked up): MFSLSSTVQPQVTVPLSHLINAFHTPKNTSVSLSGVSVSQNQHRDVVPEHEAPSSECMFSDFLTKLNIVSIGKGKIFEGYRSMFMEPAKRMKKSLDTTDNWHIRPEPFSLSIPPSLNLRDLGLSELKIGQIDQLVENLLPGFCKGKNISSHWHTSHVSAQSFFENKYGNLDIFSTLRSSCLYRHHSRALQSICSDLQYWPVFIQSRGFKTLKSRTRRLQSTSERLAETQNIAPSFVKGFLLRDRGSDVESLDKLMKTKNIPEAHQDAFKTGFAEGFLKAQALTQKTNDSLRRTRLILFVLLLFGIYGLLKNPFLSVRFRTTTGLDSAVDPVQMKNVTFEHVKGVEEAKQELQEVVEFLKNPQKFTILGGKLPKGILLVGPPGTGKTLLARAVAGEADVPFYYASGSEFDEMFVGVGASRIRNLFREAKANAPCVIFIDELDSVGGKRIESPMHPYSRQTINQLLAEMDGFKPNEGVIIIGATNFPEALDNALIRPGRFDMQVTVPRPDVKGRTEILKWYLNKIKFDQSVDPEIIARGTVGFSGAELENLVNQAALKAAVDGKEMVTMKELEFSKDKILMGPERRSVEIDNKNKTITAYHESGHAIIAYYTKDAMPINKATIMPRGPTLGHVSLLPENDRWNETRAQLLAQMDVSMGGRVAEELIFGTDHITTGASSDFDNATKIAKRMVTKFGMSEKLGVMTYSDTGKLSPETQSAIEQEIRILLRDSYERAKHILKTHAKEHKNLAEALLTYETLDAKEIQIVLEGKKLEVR
active: [8] -0.301
inactive: vemurafenib 0.01 | [1] 0.011 | barasertib 0.036 | [2] -0.008 | volasertib -0.02 | [3] 0.035 | [4] 0.181 | [5] -0.088 | saracatinib 0.037 | sotrastaurin 0.055 | alvocidib 0.018 | Tubastatin A 0.048 | [6] 0.011 | defactinib 0.018 | [7] -0.061 | encorafenib 0.05 | alisertib -0.016 | [9] 0.028 | gefitinib 0.042

VPS41 (UniProt P49754)
Sequence of UniProt P49754 (P49754 whole entry, looked up): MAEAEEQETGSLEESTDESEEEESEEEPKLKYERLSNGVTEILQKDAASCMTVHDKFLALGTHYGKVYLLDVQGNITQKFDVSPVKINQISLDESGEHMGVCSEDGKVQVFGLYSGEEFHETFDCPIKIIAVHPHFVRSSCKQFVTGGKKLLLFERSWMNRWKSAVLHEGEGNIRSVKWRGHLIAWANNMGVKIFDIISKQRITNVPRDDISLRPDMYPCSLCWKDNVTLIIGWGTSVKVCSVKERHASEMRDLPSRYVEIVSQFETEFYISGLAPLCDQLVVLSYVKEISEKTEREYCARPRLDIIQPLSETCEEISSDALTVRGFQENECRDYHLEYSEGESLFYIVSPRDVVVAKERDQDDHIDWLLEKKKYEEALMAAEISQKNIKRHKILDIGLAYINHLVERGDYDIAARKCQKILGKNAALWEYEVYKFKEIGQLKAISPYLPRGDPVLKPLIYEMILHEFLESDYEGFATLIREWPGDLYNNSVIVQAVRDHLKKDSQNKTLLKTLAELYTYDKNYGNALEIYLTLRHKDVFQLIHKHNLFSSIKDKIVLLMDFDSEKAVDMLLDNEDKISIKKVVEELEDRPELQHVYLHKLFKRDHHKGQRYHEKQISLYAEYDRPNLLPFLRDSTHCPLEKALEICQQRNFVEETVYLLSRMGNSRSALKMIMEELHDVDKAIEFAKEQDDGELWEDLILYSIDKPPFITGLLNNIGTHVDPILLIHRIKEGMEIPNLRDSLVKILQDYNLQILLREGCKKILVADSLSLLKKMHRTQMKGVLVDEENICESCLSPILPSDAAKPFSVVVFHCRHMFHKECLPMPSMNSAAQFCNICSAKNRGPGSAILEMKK
inactive: vemurafenib -0.018 | [1] -0.016 | barasertib 0.085 | [2] 0.005 | volasertib -0.078 | [3] 0.06 | [4] 0.074 | [5] -0.054 | saracatinib 0.002 | sotrastaurin 0.058 | alvocidib 0.068 | Tubastatin A -0.128 | [6] 0.03 | defactinib 0.006 | [7] -0.055 | encorafenib 0.019 | [8] -0.072 | alisertib -0.043 | [9] 0.006 | gefitinib -0.004

YLPM1 (UniProt P49750)
inactive: vemurafenib 0.062 | [1] 0.005 | barasertib 0.032 | [2] 0.069 | volasertib -0.019 | [3] -0.018 | [4] 0.165 | [5] -0.085 | saracatinib 0.033 | sotrastaurin 0.012 | alvocidib 0.061 | Tubastatin A -0.041 | [6] 0.01 | defactinib 0.041 | [7] 0.131 | encorafenib 0.049 | [8] -0.09 | alisertib -0.033 | [9] 0 | gefitinib -0.086

Reference: the supplement of paper PMC10849652
